Values joined by “and” are separate entries in the source; they are usually repeats but may differ in a detail not shown here. Equal values may be shown once. Some compounds were tested as several samples or in several runs, with calls that do not always agree. Active and inactive are the calls of the source. The calls were made as follows: active = hit-call score of the fitted dose curve at least 0.9, where 1 is the maximum; inactive = score below 0.9.

One test can be described thus: BSK_SAg_Proliferation: Cell Proliferation Assessment in the BioMAP Diversity Plus: SAg Assay (AID 2283095).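 Also: relative cell number as total protein by SRB absorbance in sub-confluent culture.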 To be noted: primary human HUVEC with PBMC. The method, boiled down:
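A human primary co-culture of umbilical vein endothelium and blood mononuclear cells receives compound; relative cell number is quantified at 96 h by SRB staining and 560 nm absorbance, with DMSO-referenced bidirectional curve fitting.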
In the case of `CCCCc1oc2ccccc2c1C(=O)c1cc(I)c(OCCN(CC)CC)c(I)c1`, the half-maximal activity concentration (AC50) was 4.1 µM (active).

In the case of `CCCCC(CC)C(=O)O` (stereo not given), the outcome was inactive.

Turning to `O=C(CCCN1CCC(O)(c2ccc(Cl)cc2)CC1)c1ccc(F)cc1`, the AC50 was 27 µM (active).

On to `CCC(C)c1ccccc1O` (stereo not given), for which the outcome was inactive.

As to `O=P(O)(O)CCC(F)(F)C(F)(F)C(F)(F)C(F)(F)C(F)(F)C(F)(F)C(F)(F)C(F)(F)F`, the outcome was inactive.

Regarding `CCCCCCCCCCCCCCCCCC[N+](C)(C)Cc1ccccc1`, the half-maximal activity concentration (AC50) was 0.312 µM (active).

Turning to `CC(=O)Nc1ccc(O)cc1`, the result was inactive.

For `CN(CCO)S(=O)(=O)C(F)(F)C(F)(F)C(F)(F)C(F)(F)C(F)(F)C(F)(F)C(F)(F)C(F)(F)F`, the outcome was inactive.

For the compound `OCC(F)(F)C(F)(F)C(F)(F)C(F)(F)C(F)(F)C(F)(F)C(F)(F)C(F)(F)C(F)(F)C(F)(F)C(F)(F)F`, the concentration at half-maximal activity (AC50) is 476 nM (active) and 63.9 nM (active).

For the compound `O=P(O)(O)CCC(F)(F)C(F)(F)C(F)(F)C(F)(F)C(F)(F)C(F)(F)F`, the result was inactive.

For the compound `CS(=O)(=O)c1ccc([C@@H](CC2CCCC2)C(=O)Nc2cnccn2)cc1Cl`, the concentration at half-maximal activity (AC50) was 15.2 µM (active).

As for `O=C1c2ccc(O)c(O)c2C(=O)c2c(O)ccc(O)c21`, the outcome was inactive.

For the compound `O=C(O)CCC(F)(F)C(F)(F)C(F)(F)C(F)(F)C(F)(F)C(F)(F)F`, the outcome was inactive.

Take `C[C@]12CC[C@@H]3c4ccc(O)cc4CC[C@H]3[C@@H]1C[C@@H](O)[C@@H]2O`: the result was inactive.

As for `OCCN1CN(CCO)CN(CCO)C1`, the half-maximal activity concentration (AC50) is 26 µM (active).

Take `CC1=NN(c2ccccc2)C(=O)C1`: the outcome was inactive.

Regarding `Oc1cc2ccccc2cc1O`, the outcome was inactive.

As for `OCC(CO)(CBr)CBr`, the outcome was inactive.

Turning to `O=C(CC(=O)C(F)(F)C(F)(F)C(F)(F)F)c1cccs1`, the concentration at half-maximal activity (AC50) is 13.5 µM (active) and 13.3 µM (active).

Consider `O=S(=O)(O)C(F)(F)C(F)(F)C(F)(F)C(F)(F)C(F)(F)C(F)(F)C(F)(F)C(F)(F)C(F)(F)C(F)(F)F`, for which the outcome was inactive.

With `CCOC(=O)CN[C@@H](C(=O)N1CC[C@H]1C(=O)NCc1ccc(/C(N)=N/O)cc1)C1CCCCC1`, the outcome was inactive.

As for `CN(C)c1ccc(C(=C2C=CC(=[N+](C)C)C=C2)c2ccccc2)cc1`, the half-maximal activity concentration (AC50) was 0.0153 µM (active).

As for `CCCCCc1ccc(O)cc1`, the AC50 is 15.3 µM (active).

With `CN(Cc1cnc2nc(N)nc(N)c2n1)c1ccc(C(=O)N[C@@H](CCC(=O)O)C(=O)O)cc1`, the AC50 was 3.39 µM (active) and 2.18 µM (active) and 1.17 µM (active).

In the case of `CCCCCCCCCCCCCCC`, the outcome was inactive.

For `CN(C)CCOC(c1ccccc1)c1ccccc1`, the outcome was inactive.

For the compound `Cc1ccc(C(=O)c2ccccc2)cc1`, the outcome was inactive.

The next test in a line: BSK_SAg_SRB: Viability Assessment in the BioMAP Diversity Plus: SAg Assay (AID 2283096).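 Also: cells read one day after compound addition; hits may be either gain or loss of signal compared with DMSO.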 To be noted: primary human HUVEC with PBMC. The method, boiled down: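 SRB absorbance at 560 nm served as the viability read-out. Cells (HUVEC plus peripheral blood mononuclear cells) were TCA-fixed and stained 24 h post-dosing; activity fitted in both directions against DMSO controls.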
On to `CCCCc1oc2ccccc2c1C(=O)c1cc(I)c(OCCN(CC)CC)c(I)c1`, for which the half-maximal activity concentration (AC50) is 13.4 µM (active).

For `CCCCC(CC)C(=O)O` (stereo not given), the outcome was inactive.

As for `O=C(CCCN1CCC(O)(c2ccc(Cl)cc2)CC1)c1ccc(F)cc1`, the AC50 was 19 µM (active).

Take `CCC(C)c1ccccc1O` (stereo not given): the result was inactive.

For `O=P(O)(O)CCC(F)(F)C(F)(F)C(F)(F)C(F)(F)C(F)(F)C(F)(F)C(F)(F)C(F)(F)F`, the half-maximal activity concentration (AC50) was 25.1 µM (active) and 38.3 µM (active).

`CCCCCCCCCCCCCCCCCC[N+](C)(C)Cc1ccccc1`: the AC50 is 2.67 µM (active).

With `CC(=O)Nc1ccc(O)cc1`, the result was inactive.

As to `CN(CCO)S(=O)(=O)C(F)(F)C(F)(F)C(F)(F)C(F)(F)C(F)(F)C(F)(F)C(F)(F)C(F)(F)F`, the result was inactive.

Consider `OCC(F)(F)C(F)(F)C(F)(F)C(F)(F)C(F)(F)C(F)(F)C(F)(F)C(F)(F)C(F)(F)C(F)(F)C(F)(F)F`, for which the outcome was inactive.

`O=P(O)(O)CCC(F)(F)C(F)(F)C(F)(F)C(F)(F)C(F)(F)C(F)(F)F`: the outcome was inactive.

As for `CS(=O)(=O)c1ccc([C@@H](CC2CCCC2)C(=O)Nc2cnccn2)cc1Cl`, the result was inactive.

As to `O=C1c2ccc(O)c(O)c2C(=O)c2c(O)ccc(O)c21`, the result was inactive.

On to `O=C(O)CCC(F)(F)C(F)(F)C(F)(F)C(F)(F)C(F)(F)C(F)(F)F`, for which the outcome was inactive.

As for `C[C@]12CC[C@@H]3c4ccc(O)cc4CC[C@H]3[C@@H]1C[C@@H](O)[C@@H]2O`, the outcome was inactive.

Regarding `OCCN1CN(CCO)CN(CCO)C1`, the AC50 is 33.4 µM (active).

For `CC1=NN(c2ccccc2)C(=O)C1`, the result was inactive.

Regarding `Oc1cc2ccccc2cc1O`, the result was inactive.

Consider `OCC(CO)(CBr)CBr`, for which the result was inactive.

Consider `O=C(CC(=O)C(F)(F)C(F)(F)C(F)(F)F)c1cccs1`, for which the concentration at half-maximal activity (AC50) was 29.9 µM (active) and 48.5 µM (active).

As to `O=S(=O)(O)C(F)(F)C(F)(F)C(F)(F)C(F)(F)C(F)(F)C(F)(F)C(F)(F)C(F)(F)C(F)(F)C(F)(F)F`, the AC50 was 13.2 µM (active) and the outcome was inactive.

With `CCOC(=O)CN[C@@H](C(=O)N1CC[C@H]1C(=O)NCc1ccc(/C(N)=N/O)cc1)C1CCCCC1`, the outcome was inactive.

Consider `CN(C)c1ccc(C(=C2C=CC(=[N+](C)C)C=C2)c2ccccc2)cc1`, for which the half-maximal activity concentration (AC50) is 0.0747 µM (active).

On to `CCCCCc1ccc(O)cc1`, for which the half-maximal activity concentration (AC50) is 25.9 µM (active).

`CN(Cc1cnc2nc(N)nc(N)c2n1)c1ccc(C(=O)N[C@@H](CCC(=O)O)C(=O)O)cc1`: the result was inactive.

For the compound `CCCCCCCCCCCCCCC`, the outcome was inactive.

`CN(C)CCOC(c1ccccc1)c1ccccc1`: the result was inactive.

For `Cc1ccc(C(=O)c2ccccc2)cc1`, the outcome was inactive.

These data come from PubChem BioAssay (EPA / NIEHS).
